The target of assay [1] is Cytochrome P450 3A4 (Homo sapiens) (UniProt P08684). In words: qHTS Assay for Inhibitors and Substrates of Cytochrome P450 3A4 (AID 884). Also: series mostly up to about 57 µM; % is scaled to controls: 0 for no effect and ±100 for the full control effect; nearly all actives have a fitted effect of over 50% in size. In a few lines:
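Luminescent readout of luciferin produced by CYP3A4 (20 nM) dealkylation of Luciferin-PPXE, 25 uM (its KM). NADPH-driven reaction ran 60 min at RT after 10 min compound preincubation; data scaled to 57 uM ketoconazole as 100% inhibition.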
(Quantitative high-throughput screening tests each substance at several concentrations.)

Assay [2] can be described thus: Cell Viability - LYMP2-001 (AID 921).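 Also: cells exposed to compound for 24 h at 37 °C; nearly all actives have a fitted effect of over 70% in size.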 Also: potency is read from the fitted curve at half-maximal effect. A digest of the protocol: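 A lymphoblastoid cell line of human origin was treated with library compounds across a concentration series for 24 hours, and viable cell number was estimated from ATP-driven luciferase light output. Hill modeling gave AC50.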
The nature of assay [3]: MultiTox-Fluor Cytotoxicity Assay - LYMP1-001 - Live Cells (AID 947).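 Also: 0% = DMSO only and full inhibition = tetraoctylammonium bromide control.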
A short description of assay [4]: Cell Viability - LYMP2-010 (AID 981).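 Also: cells exposed to compound for 24 hours at 37 °C; nearly all actives have a fitted effect of over 55% in size.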 Also: potency is read from the fitted curve at half-maximal effect. A digest of the protocol:
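This 24 hr viability screen uses LYMP2-010 lymphoblastoid cells, quantifies ATP via luciferase luminescence, and derives AC50 from Hill fits of qHTS concentration-response data.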

A short description of assay [5]: Cell Viability - LYMP2-012 (AID 982).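 Also: cellular ATP by luciferase luminescence where a drop means cytotoxicity; cells exposed to compound for one day before reading; 0% = DMSO only and full loss = 92 µM tetraoctylammonium bromide; nearly all actives have a fitted effect of over 55% in size.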
Assay [6] is described as follows: Cell Viability - LYMP2-016 (AID 984).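 Also: cells exposed to compound for 24 hours at 37 °C; % is scaled to controls: 0 for no effect and ±100 for the full control effect; nearly all actives have a fitted effect of over 55% in size.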 In a few lines: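 Concentration-dependent ATP depletion measured in LYMP2-016 lymphoblastoid cells, 24 h, 37 C; luciferase-based luminescent detection; Hill-equation AC50.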
Assay [7] can be described thus: Cell Viability - LYMP2-024 (AID 988). Also: nearly all actives have a fitted effect of over 60% in size. Also: potency is read from the fitted curve at half-maximal effect. In a few lines:
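Cells at 2500 per well received compound for 24 hr after a 5 hr settling period. Viability was scored by CellTiter-Glo luminescence, with AC50 from Hill fits.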

The target in assay [8] is Estrogen receptor (Homo sapiens) (UniProt P03372). In words: qHTS assay for small molecule antagonists of estrogen receptor alpha signaling (AID 588513; active = well fitted curve in the direction sought with a large enough effect in the signal ratio, with a control signal flat, not every such curve was filed as active; the % refers to the signal ratio; also: % is scaled to controls: 0 for no effect and ±100 for the full control effect). A digest of the protocol: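 Antagonist-mode qHTS in ER-alpha-UAS-bla HEK 293 cells: compound titration, 0.5nM estradiol for 18 h, CCF4 fluorescence, Hill-derived IC50.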
Sequence of Estrogen receptor (Homo sapiens) (P03372 whole entry, looked up): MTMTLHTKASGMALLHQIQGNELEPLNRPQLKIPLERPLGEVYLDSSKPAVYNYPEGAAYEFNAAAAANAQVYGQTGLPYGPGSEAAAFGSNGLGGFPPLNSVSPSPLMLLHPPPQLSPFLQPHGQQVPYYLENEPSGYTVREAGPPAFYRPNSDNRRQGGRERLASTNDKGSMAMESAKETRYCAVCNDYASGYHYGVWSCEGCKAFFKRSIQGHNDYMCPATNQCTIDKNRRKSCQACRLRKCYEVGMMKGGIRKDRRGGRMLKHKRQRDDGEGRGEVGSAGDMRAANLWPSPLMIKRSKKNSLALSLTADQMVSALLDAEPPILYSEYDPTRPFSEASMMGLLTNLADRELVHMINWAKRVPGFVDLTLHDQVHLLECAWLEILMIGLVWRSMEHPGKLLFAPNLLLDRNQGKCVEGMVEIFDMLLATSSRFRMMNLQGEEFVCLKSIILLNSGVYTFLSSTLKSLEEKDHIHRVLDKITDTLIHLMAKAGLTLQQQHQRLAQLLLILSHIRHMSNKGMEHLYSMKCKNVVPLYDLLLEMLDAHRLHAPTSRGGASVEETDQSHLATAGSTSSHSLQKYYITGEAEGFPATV
Assay [9] has the same target. The assay is described as follows: qHTS assay for small molecule agonists of estrogen receptor alpha signaling (AID 588514; calls by dose curve;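 also: 0% = vehicle only and 100% = reference agonist; nearly all actives have a fitted effect of over 70% in size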). A digest of the protocol: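 Fluorescence from CCF4 cleavage reports ER-alpha-driven beta-lactamase expression in HEK 293 cells treated 18 hrs at 37 C. Data normalized to 17-beta-estradiol (20 nM) and DMSO, fitted to Hill equation.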
The target of assay [10] is Glucocorticoid receptor (Homo sapiens) (UniProt P04150). In words: qHTS assay for small molecule agonists of glucocorticoid receptor signaling (AID 588532; active = well fitted curve in the direction sought with a large enough effect in the signal ratio, with a control signal flat; the % refers to the signal ratio;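 also: 100% = dexamethasone at 0.1 µM and 0% = DMSO only wells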). Conditions: HeLa MMTV-bla, beta-lactamase ratio, agonist, 18 h; hits give high values; percent of dexamethasone control, DMSO zero. A digest of the protocol:
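MMTV-bla HeLa, beta-lactamase reporter; medium with 1% charcoal/dextran-stripped FBS; cpds up to 92 uM, 18 h, 37 C; CCF4 readout 460/530 nm; Hill fit → EC50, efficacy vs 0.1 uM dexamethasone = 100%.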

Assay [11] shares this target. The assay is described as follows: qHTS assay for small molecule antagonists of glucocorticoid receptor signaling (AID 588533; active = well fitted inhibition curve with a large enough effect in the signal ratio, with a control signal flat, not every such curve was filed as active; the % refers to the signal ratio;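 also: cells stimulated with 2 nM dexamethasone as agonist; % is scaled to controls: 0 for no effect and ±100 for the full control effect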). In a few lines:
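Antagonist-mode qHTS: compound titrations added to GRE-bla HeLa cells, then dexamethasone 2 nM final; 18 h, 37 C. CCF4 FRET fluorescence normalized to dexamethasone and DMSO; IC50 from Hill fit.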

Assay [12] addresses Peroxisome proliferator-activated receptor gamma (Homo sapiens) (UniProt P37231). In words: qHTS assay for small molecule agonists of peroxisome proliferator-activated receptor gamma signaling (AID 588536; active = well fitted curve in the direction sought with a large enough effect in the signal ratio, with a control signal flat, not every such curve was filed as active; the % refers to the signal ratio;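 also: 0% = DMSO basal wells and 100% = rosiglitazone at 2 µM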). A digest of the protocol: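 Compound treatment: 16 h, 37 C, HEK293 GeneBLAzer cells. Detection: CCF4, 2 h RT. Values: Hill-fit EC50, efficacy as % of 2 uM rosiglitazone.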

The target in assay [13] is Retinoic acid receptor RXR-alpha (Homo sapiens) (UniProt P19793). The assay is described as follows: qHTS assay for small molecule agonists of retinoid X receptor alpha signaling (AID 588544; calls by dose curve;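 also: 0% = DMSO basal wells and 100% = reference agonist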).
Sequence of Retinoic acid receptor RXR-alpha (Homo sapiens) (P19793 whole entry, looked up): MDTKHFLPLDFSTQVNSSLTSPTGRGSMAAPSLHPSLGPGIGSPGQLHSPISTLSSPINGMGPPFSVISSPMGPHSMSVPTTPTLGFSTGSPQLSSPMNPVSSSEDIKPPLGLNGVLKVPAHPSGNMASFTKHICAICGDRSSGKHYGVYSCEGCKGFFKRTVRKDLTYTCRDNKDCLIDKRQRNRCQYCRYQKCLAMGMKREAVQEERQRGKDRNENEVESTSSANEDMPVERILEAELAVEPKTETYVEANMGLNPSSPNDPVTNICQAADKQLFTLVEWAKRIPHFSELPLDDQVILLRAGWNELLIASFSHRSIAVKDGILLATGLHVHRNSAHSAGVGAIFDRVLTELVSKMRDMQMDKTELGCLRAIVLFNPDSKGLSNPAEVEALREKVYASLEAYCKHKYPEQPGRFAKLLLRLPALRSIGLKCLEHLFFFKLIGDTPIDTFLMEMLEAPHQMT
Assay [14] concerns the target Thyroid hormone receptor beta (Homo sapiens) (UniProt P10828). In words: qHTS assay for small molecule antagonists of thyroid hormone receptor beta signaling (AID 588547; active = well fitted inhibition curve with a large enough effect in the signal ratio, with a control signal flat, not every such curve was filed as active; the % refers to the signal ratio;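 also: cells stimulated with 0.4 nM T3 agonist during compound exposure; series mostly up to about 77 µM; % is scaled to controls: 0 for no effect and ±100 for the full control effect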). The note with it: TR-UAS-bla HEK293, beta-lactamase ratio, antagonist mode, 18 h. A digest of the protocol: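 TR-UAS-bla GripTite HEK293 cells in 2% charcoal/dextran FBS medium were preincubated 4 h at 37 C, given compound (0.59 nM to 92 uM) plus 0.4 nM T3 (final) for 18 h, then CCF4 for 2 h at RT; Hill fit gave IC50.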

A short description of assay [15]: qHTS assay for small molecule activators of the p53 signaling pathway (AID 651743; active = well fitted activation curve with a large enough effect in the signal ratio, not every such curve was filed as active; the % refers to the signal ratio; also: series mostly up to about 92 µM; % of control where 0% means no effect). Conditions: HCT-116 p53RE-bla, beta-lactamase FRET ratio, 16 h; activation: hits give high values. A digest of the protocol:
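Here HCT-116 cells with an integrated p53-responsive beta-lactamase gene were incubated with compounds (16 hours, 37 C) after a 5-hour plating period; beta-lactamase activity was detected as fluorescence intensity via B/G FRET substrate.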

Assay [16] addresses Tumor necrosis factor (Homo sapiens) (UniProt P01375). In words: qHTS assay to identify small molecules that stimulate Tumor Necrosis Factor-alpha (TNF-alpha) secretion (AID 651757; active = well fitted curve in the direction sought with a large enough effect in the signal ratio; the % refers to the signal ratio; also: 0% is about no effect). In a few lines:
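Using 3000 THP-1 cells per well, compounds and controls were applied for 17 hrs at 37 C. Detection followed with two labeled anti-TNF-alpha antibodies (cryptate donor, XL665 acceptor) for 3 hr at room temperature, measured by TR-FRET.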

Assay [17] is described as follows: qHTS assay for environmental chemicals that activate the Aryl hydrocarbon Receptor (AhR) signaling pathway (AID 651777). Also: % of control where 0% means no effect; nearly all actives have a fitted effect of over 15% in size. Conditions: 1A2-DRE human hepatoma cells, luciferase, 24 h; activation: hits give high values. In a few lines:
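Concentration–response screening used 1,200 1A2-DRE cells per well, 24 hr compound exposure (37 C, 5% CO2), and One-Glo luminescence as the AhR-driven CYP1A2 reporter signal.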

Assay [18] deals with Nuclear receptor ROR-gamma (Homo sapiens) (UniProt P51449). The assay is described as follows: qHTS assay for small molecule antagonists of the retinoid-related orphan receptor gamma (ROR-gamma) signaling pathway (AID 651802). Also: nearly all actives have a fitted effect of over 60% in size. Also: potency is read from the fitted curve at half-maximal effect. A digest of the protocol: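 Doxycycline-induced reporter activity in engineered CHO cells (TET-inducible ROR, RORE-LUC) was measured by luminescence after 16hr compound exposure at 37C.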
Sequence of Nuclear receptor ROR-gamma (Homo sapiens) (P51449 whole entry, looked up): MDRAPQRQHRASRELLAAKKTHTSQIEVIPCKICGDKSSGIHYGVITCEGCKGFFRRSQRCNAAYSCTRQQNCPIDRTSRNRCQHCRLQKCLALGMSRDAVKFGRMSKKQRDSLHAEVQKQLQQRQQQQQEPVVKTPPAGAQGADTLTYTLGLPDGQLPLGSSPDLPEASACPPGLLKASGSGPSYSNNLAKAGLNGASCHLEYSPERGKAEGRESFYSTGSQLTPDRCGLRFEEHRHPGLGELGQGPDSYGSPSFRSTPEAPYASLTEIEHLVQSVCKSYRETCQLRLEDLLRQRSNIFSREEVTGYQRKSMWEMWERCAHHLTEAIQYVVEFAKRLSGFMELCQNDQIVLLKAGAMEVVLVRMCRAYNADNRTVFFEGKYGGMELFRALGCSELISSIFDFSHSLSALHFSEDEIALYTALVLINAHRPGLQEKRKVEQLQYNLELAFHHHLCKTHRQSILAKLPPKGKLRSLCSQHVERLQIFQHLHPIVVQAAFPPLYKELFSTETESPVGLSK

The nature of assay [19]: qHTS assay for small molecule antagonists of the retinoid-related orphan receptor gamma (ROR-gamma) signaling pathway - cell viability counter screen (AID 720652; active = well fitted curve in the direction sought with a large enough effect in the repeat runs; an effect the other way counts as inactive or inconclusive;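 also: series mostly up to about 92 µM; compound exposure lasted 16 hr before ATP read; % is scaled to controls: 0 for no effect and ±100 for the full control effect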). In a few lines: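 ATP-based viability readout in the ROR-gamma reporter CHO cells after 16 hr compound exposure under doxycycline induction.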
The target of assay [20] is Nuclear receptor subfamily 1 group I member 2 (Rattus norvegicus) (UniProt Q9R1A7). The assay is described as follows: qHTS assay for small molecule activators of the rat pregnane X receptor (rPXR) signaling pathway (AID 651751; call rule not given here; also: 0% is about no effect). Conditions: rPXR reporter cells, luciferase (One-Glo), 24 h.
Sequence of Nuclear receptor subfamily 1 group I member 2 (Rattus norvegicus) (Q9R1A7 whole entry, looked up): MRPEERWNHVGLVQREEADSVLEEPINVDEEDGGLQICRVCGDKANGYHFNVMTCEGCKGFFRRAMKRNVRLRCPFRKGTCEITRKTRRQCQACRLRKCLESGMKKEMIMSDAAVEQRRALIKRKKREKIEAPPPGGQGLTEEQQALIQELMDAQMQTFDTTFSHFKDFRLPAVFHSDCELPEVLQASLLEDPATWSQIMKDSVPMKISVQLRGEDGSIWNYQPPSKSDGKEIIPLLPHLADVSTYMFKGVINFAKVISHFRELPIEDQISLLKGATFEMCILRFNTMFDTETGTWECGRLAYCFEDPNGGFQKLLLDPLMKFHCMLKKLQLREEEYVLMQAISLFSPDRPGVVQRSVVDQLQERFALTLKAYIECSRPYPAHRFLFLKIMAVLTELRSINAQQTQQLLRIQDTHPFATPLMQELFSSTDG

These results are taken from PubChem BioAssay (NCATS).

Where “and” joins values, the source holds several entries; their conditions need not be identical. Identical values can stand only once. Values without a mark were called inactive. Results filed as inconclusive are left out. Calls of active or inactive are those of the source. Unless noted, calls follow the shape of the dose curve; as a rule, active = well fitted curve in the direction sought with a large enough effect; inconclusive = small, poorly fitted or top-dose-only effect, or another doubt; inactive = no such curve, though single readings can be large; an effect the other way counts as inactive or inconclusive.

Sequence of Peroxisome proliferator-activated receptor gamma (Homo sapiens) (P37231 whole entry, looked up): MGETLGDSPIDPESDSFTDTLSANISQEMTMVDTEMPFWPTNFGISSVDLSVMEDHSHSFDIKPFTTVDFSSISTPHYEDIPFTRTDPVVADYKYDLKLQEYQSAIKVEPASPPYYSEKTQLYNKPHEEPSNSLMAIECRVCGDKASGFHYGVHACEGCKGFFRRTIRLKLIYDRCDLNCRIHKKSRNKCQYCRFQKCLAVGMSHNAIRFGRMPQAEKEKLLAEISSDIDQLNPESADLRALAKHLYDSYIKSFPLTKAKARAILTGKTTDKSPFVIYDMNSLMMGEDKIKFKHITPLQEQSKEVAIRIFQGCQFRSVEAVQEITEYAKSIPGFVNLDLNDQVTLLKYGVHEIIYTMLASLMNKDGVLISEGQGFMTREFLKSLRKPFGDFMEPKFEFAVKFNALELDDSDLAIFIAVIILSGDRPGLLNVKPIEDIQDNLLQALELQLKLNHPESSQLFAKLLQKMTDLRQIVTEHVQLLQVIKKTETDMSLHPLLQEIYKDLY
Sequence of Tumor necrosis factor (Homo sapiens) (P01375 whole entry, looked up): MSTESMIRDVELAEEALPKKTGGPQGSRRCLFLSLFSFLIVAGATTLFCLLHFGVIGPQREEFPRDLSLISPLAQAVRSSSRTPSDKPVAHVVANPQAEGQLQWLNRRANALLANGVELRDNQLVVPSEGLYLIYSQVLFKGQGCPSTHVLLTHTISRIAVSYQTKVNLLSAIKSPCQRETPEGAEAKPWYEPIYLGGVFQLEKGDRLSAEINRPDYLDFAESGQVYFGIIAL
Sequence of Thyroid hormone receptor beta (Homo sapiens) (P10828 whole entry, looked up): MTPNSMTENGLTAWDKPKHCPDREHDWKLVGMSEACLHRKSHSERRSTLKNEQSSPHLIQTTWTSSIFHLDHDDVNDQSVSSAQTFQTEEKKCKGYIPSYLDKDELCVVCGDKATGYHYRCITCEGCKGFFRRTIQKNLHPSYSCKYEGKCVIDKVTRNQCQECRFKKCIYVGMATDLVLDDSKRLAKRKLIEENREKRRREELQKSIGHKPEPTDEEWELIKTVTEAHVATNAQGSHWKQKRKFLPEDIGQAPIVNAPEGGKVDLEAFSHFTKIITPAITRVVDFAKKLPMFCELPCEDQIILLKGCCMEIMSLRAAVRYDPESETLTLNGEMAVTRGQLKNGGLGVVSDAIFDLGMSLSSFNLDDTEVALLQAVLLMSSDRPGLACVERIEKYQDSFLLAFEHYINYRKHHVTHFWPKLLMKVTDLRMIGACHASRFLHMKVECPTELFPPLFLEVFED
Sequence of Glucocorticoid receptor (Homo sapiens) (P04150 whole entry, looked up): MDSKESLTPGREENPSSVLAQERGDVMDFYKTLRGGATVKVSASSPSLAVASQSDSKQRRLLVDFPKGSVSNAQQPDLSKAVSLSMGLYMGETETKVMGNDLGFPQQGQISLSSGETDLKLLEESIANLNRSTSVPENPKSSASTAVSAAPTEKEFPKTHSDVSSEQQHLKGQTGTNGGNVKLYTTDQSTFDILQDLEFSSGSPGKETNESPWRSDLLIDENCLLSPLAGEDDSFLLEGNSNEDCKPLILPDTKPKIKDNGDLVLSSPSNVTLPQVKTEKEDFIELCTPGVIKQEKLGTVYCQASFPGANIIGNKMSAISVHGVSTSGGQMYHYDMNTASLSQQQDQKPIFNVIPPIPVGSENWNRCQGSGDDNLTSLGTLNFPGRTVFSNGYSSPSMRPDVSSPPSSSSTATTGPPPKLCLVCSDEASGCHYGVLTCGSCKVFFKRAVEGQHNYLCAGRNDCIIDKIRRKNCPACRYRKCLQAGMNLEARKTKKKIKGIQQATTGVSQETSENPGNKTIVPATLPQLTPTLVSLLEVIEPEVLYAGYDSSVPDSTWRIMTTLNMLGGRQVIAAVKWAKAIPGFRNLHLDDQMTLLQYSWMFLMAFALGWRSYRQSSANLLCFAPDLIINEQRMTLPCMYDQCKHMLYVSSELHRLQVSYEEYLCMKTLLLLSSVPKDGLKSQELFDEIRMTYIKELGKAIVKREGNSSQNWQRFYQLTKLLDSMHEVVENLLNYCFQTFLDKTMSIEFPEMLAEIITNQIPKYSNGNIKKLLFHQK
Sequence of Cytochrome P450 3A4 (Homo sapiens) (P08684 whole entry, looked up): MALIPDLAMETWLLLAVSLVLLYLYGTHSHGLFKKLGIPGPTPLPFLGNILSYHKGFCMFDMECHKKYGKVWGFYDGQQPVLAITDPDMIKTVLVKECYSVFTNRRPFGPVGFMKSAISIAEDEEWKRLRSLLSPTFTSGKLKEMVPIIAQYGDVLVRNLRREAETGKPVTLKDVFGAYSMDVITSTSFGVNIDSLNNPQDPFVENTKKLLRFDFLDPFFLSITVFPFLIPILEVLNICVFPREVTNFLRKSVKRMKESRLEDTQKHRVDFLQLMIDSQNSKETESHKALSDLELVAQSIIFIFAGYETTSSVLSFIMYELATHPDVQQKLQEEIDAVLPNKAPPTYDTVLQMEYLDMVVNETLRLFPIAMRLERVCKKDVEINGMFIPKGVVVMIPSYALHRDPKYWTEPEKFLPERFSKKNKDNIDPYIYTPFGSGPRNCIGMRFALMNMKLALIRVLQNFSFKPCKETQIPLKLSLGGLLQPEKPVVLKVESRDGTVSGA

Consider `Clc1nc(Cl)nc(Nc2ccccc2Cl)n1`, for which the Potency entry in assay [1], in assay [2], in [3], in assay [4], in [5] and in assay [6] was “inactive” throughout. In addition, the Potency entry in [7], in assay [8], in [9], in assay [11], in assay [13] and in [18] was “inactive” throughout. Besides, the Potency result in assay [19] is “inactive”. Moreover, the activation in [10] is 0.42% and 30.1%; in assay [15], -1.67% and -3.76%; in [17], 3.35% and 3.56%. For the same compound, the result in assay [12] and in assay [16] was inactive. The activity change % (negative = inhibition) in assay [14] was 11.4%.

In the case of `Clc1ccc2ccccc2c1`, the Potency result in assay [1], in assay [2], in assay [3], in assay [4], in assay [5] and in [6] was “inactive” in each case. In addition, the Potency entry in [7], in assay [8], in [9], in [11], in [13] and in assay [18] was “inactive” throughout. The Potency result in [19] was “inactive”. Further, the activation is -0.849% in assay [10], 1.92% in [15] and 0.057% in assay [17]. Also, the outcome in assay [12] and in assay [16] was inactive. The activity change % (negative = inhibition) in assay [14] is -12%. Further, the max response in assay [20] is 7.07%.

Take `CC(C)(C)OO`: the Potency entry in assay [1], in [2], in assay [3], in assay [4], in assay [5] and in assay [6] was “inactive” each time. In addition, the Potency result in [7], in assay [13], in [18] and in assay [19] was “inactive” throughout. For the same compound, the result in [12] and in assay [16] was inactive. Also, the activity change % (negative = inhibition) in assay [14] is 4.81% and -2.74%. Besides, the activation in assay [15] was 0.296%; in assay [17], -0.688% and -2.1%. Besides, the max response in assay [20] is 1.05% and -0.992%.

As to `COc1ccc(C=O)cc1OC`, the Potency result in assay [1], in [2], in [3], in [4], in assay [5] and in [6] was “inactive” each time. The Potency result in assay [7], in assay [8], in assay [9], in assay [13], in [18] and in assay [19] was “inactive” throughout. In addition, the result in assay [12] was inactive. In [14], the activity change % (negative = inhibition) is 2.18% and 12.7%. Moreover, the activation in assay [15] is -1.53% and 0.661%; in [17], 0.671% and 1.28%. Moreover, in assay [20], the max response is -2.56% and 1.92%.

`CC(C)(OO)c1ccccc1`: the Potency entry in assay [1], in assay [6], in [8], in assay [11] and in assay [13] was “inactive” each time. Also, the Potency is 39.8 µM (active) in assay [2], 25.1 µM (active) in assay [4], 31.6 µM (active) in assay [7] and 42.2 µM (active) in assay [18]. The activation in [10] was 1.9% and -7.5%; in assay [15] it was 0.437% and -4.93%; in assay [17], 0.536% and 0.232%. The result in [12] and in [16] was inactive. In assay [14], the activity change % (negative = inhibition) was 14.1% and -10.7%. Also, the max response in assay [20] is 7.13% and -0.342%.

Regarding `OCC1CO1` (stereo not drawn), the Potency result in [1], in [2], in [3], in assay [4], in assay [5] and in assay [6] was “inactive” each time. Besides, the Potency entry in assay [7], in [8], in assay [9], in [11], in assay [13] and in [18] was “inactive” throughout. The activation in assay [10] was -12%; in [15] it was -2.94% and 1.37%; in [17] it was -0.664% and -1.74%. The compound was classed as inactive in assay [12] and in assay [16]. Besides, the activity change % (negative = inhibition) in assay [14] was -4.57% and 15.9%. Moreover, in [20], the max response was -4.01% and -4.87%.

Consider `c1nc[nH]n1`, for which the Potency entry in assay [2], in assay [3], in assay [4], in assay [5], in [6] and in [7] was “inactive” each time. Also, the Potency entry in [8], in assay [9], in assay [11], in assay [13], in [18] and in assay [19] was “inactive” throughout. Also, the activation in assay [10] was 11.9%; in assay [15], -1.22%; in assay [17], -0.221%. For the same compound, the outcome in assay [12] and in assay [16] was inactive. Moreover, the max response in assay [20] is 0.756%.

In the case of `CC(C)(C)OOC(C)(C)C`, the Potency entry in assay [1], in assay [2], in [3], in [4], in assay [5] and in assay [6] was “inactive” in each case. The Potency entry in assay [7], in assay [8], in [9], in assay [11], in assay [13] and in assay [18] was “inactive” each time. The Potency entry in [19] is “inactive”. The activation in [10] was -1.7%; in assay [15] it was -4.97%; in [17], -0.903%. Besides, the outcome in assay [12] and in [16] was inactive. Also, the activity change % (negative = inhibition) in [14] is -4.91%. The max response in [20] is 2.42%.

On to `NC(=S)Nc1ccccc1`, for which the Potency entry in assay [1], in assay [2], in [3], in assay [4], in [5] and in assay [6] was “inactive” throughout. Besides, the Potency entry in assay [7], in assay [8], in [9], in assay [11], in assay [13] and in [18] was “inactive” throughout. For the same compound, the Potency result in assay [19] was “inactive”. Also, the activation in [10] is 11.7%; in assay [17] it was 0.646% and -0.436% and 0.133%. Further, the compound was called inactive in [12] and in assay [16]. In assay [14], the activity change % (negative = inhibition) was -7.36% and -1.01% and 3.6%.
